The list is not random: actives were taken first. Their share in the collection is about 3.5%.
MITF inh – human MITF inhibition, primary screen; AlphaScreen MITF homodimerization, bead proximity signal; inhibition, % at 2.6 µM; 650,000 compounds, 0.91% hits; in the data active means inhibition above about 50%;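 further: 0% = vehicle wells with protein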
Target sequence (O75030 whole entry, looked up): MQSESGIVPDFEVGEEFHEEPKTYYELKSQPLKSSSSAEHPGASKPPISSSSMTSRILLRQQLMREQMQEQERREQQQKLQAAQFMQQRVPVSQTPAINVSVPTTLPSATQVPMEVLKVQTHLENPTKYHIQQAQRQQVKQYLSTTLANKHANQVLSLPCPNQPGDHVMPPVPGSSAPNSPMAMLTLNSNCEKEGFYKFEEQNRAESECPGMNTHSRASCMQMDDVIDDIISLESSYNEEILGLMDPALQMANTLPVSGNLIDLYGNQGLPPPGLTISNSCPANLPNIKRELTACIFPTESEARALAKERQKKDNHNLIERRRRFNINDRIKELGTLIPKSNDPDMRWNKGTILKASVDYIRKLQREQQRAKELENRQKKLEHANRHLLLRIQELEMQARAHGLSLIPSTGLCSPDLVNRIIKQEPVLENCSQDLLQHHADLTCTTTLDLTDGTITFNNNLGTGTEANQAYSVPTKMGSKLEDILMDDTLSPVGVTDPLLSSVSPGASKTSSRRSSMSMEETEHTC
GPR151 ag – human GPR151 activation. Q8TDV0. PathHunter beta-arrestin GPR151 cells, luminescence. activation, % at 11.2 µM. 650,000 compounds, 1% hits. AID 1508602; in the data active means activation above about 4.9%;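 further: 0% = median of compound wells and 100% = cells with positive control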
FBW7 activator – human FBW7 E3 ligase activation, primary screen; Q969H0; AlphaScreen FBW7–phospho-cyclin E peptide binding, activator screen; normalized activity (activation), % at 26.1 µM; 650,000 compounds, 0.13% hits; in the data active means normalized activity above about 1.9%;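 further: purified mutant Fbw7 with reduced substrate affinity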
TEAD-YAP inh – TEAD-YAP interaction inhibition. inhibition, % at 9.12 µM. 640,000 compounds, 1.4% hits. AID 1259422. HEK-TIYL cells, TEAD-Gal4/YAP UAS-luciferase luminescence; in the data active means inhibition above about 32%;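 further: 0% = median of test compound wells and 100% = reference inhibitor wells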
GPR151 confirm – human GPR151 activation, confirmation screen; shares compounds with GPR151 ag; GPR151 PathHunter beta-arrestin cells, luminescence, 90 min; % of EA-reagent control over plate median; activation, % at 11.2 µM; 6,700 tested, under 10 active; AID 1508609;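 active means mean percent activation across replicates above the confirmation screen cutoff of 4.91%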
GPR119 counter – GPR119 activation, counter-screen for GPR151 activators | shares compounds with GPR151 ag | GPR119 PathHunter beta-arrestin cells, luminescence, 90 min; 0 = compound-well median, 100 = enzyme-acceptor control | activation, % at 11.2 µM | 6,700 compounds, 0.3% hits | AID 1508611;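 active means mean percent activation in the counterscreen above 29.09%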;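 further: counterscreen on off-target GPR119 to flag nonselective hits from the GPR151 activator screen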
An asterisk follows results filed as active; nt = no result given; ! = not confirmed by another sample.

SMILES | MITF inh | GPR151 ag | FBW7 activator | TEAD-YAP inh | GPR151 confirm | GPR119 counter
c1nc(NCCc2ccc3c(c2)OCCO3)c2ccsc2n1 | -2.4 | 5.6* | -0.1 | 39.2* | 1.6 | 0.3
O=C(O)CSc1nc2ccccc2n1CCOc1ccccc1 | -2.3 | 6.4* | -0.1 | 4.9 | 0.0 | 3.2
CCn1c2ccccc2c2cc(/C=N/O)ccc21 | 13.8 | 0.0 | 0.7 | 11.7 | nt | nt
O=c1cc2ncc(-c3[nH]ncc3[N+](=O)[O-])cn2[nH]1 | 4.7 | -0.2 | -0.2 | 4.1 | nt | nt
C=CCN1C(=O)CS/C1=N\NC(=O)c1ccccc1 | 2.3 | 17.7* | 0.1 | -1.2 | 0.6 | 3.7
CC(C)NC(=O)c1cc2nc(-c3ccc4c(c3)OCO4)cc(C(F)(F)F)n2n1 | -0.1 | -0.1 | -0.1 | 4.3 | nt | nt
CC(=O)Nc1ccc(/C=C(\C#N)c2nn(CCO)c(N)c2C#N)cc1 | 0.6 | -0.5 | -0.1 | -8.2 | nt | nt
O=C1CCCc2c1sc1nc3n(c(=O)c21)CCCCC3 | -2.5 | -0.8 | -0.2 | -44.2 | nt | nt
O=C1c2ccncc2C(=O)N1c1ccc(F)cc1 | -8.4 | 5.9* | 0.0 | -8.7 | 0.3 | -9.0
CC(C)n1cnc2c(NC3CCN(Cc4ccccc4)CC3)nc(-c3ccc(N4CCN(C)CC4)cc3)nc21 | 1.0 | 0.1 | -0.2 | 27.6 | nt | nt
O=C(CN1Cc2ccccc2OC(c2ccccc2F)C1)NC1CCC(O)CC1 (stereo unspecified) | -4.7 | -1.1 | 0.2 | -4.8 | nt | nt
CCCNC(=O)c1cnc(-c2cccc(C(C)=O)c2)s1 | -8.2 | 0.6 | 0.0 | -15.9 | nt | nt
CCNc1nc(Nc2ccc(NC(C)=O)cc2)c2ncn(-c3ccccc3)c2n1 | 19.5 | 0.9 | 0.2 | -8.2 | nt | nt
CC(=O)c1cccc(-c2nc(NC3CC3)c3ncn(-c4ccccc4)c3n2)c1 | 2.7 | 2.7 | -0.1 | 12.7 | nt | nt
CCN(CC)CCCN1C(=O)C(C)SC1c1ccccc1[N+](=O)[O-] (stereo unspecified) | 9.5 | 12.5* | 0.0 | 4.2 | 1.3 | 9.4
COC(=O)c1cnc(Nc2cccc(Cl)c2)c2ccccc12 | -14.5 | 0.7 | 0.8 | 18.0 | nt | nt
O=C1CSC(=S)N1CCCCCCN1C(=O)CSC1=S | -17.0 | -0.4 | -0.2 | -4.6 | nt | nt
COc1ccccc1OC(C)C(=O)NC1CCCCC1 (stereo unspecified) | -12.1 | 6.4* | -0.2 | -4.5 | -1.0 | -6.6
CC(C)NC(=O)c1cc(=O)[nH]c2ccc(S(=O)(=O)N3CCCC3)cc12 | 13.2 | 6.3* | 0.7 | 9.1 | -0.2 | -0.6
[O-]/[N+](=C\c1ccncc1)c1ccc(Cl)cc1 | -0.6 | 5.2* | 0.0 | 4.7 | 1.8 | 12.7
O=C1C(=O)N(CCN2CCOCC2)C(c2cccnc2)/C1=C(/O)c1ccc(Br)cc1 (stereo unspecified) | 1.6 | -0.6 | 0.4 | -5.4 | nt | nt
Cc1sc(NC(=O)CCOc2ccccc2)c(C#N)c1C | -5.2 | 6.9* | -0.1 | 5.8 | -0.7 | 3.8
COc1cc(C(=O)Nc2nnc(Cc3ccc(Cl)cc3)s2)c([N+](=O)[O-])cc1OC | -1.5 | 6.1* | -0.3 | 11.7 | 1.5 | -3.0
CCn1c(SCC(=O)c2cccs2)nc2c1c(=O)n(C)c(=O)n2C | -3.4 | 5.3* | -0.1 | -3.0 | 0.3 | -0.8
COc1cc(/C=C2/NC(=O)N(Cc3ccc(F)cc3)C2=O)cc(Cl)c1OC | -4.0 | 5.2* | 0.6 | -12.8 | 0.2 | 0.0
SMILES | MITF inh | GPR151 ag | FBW7 activator | TEAD-YAP inh | GPR151 confirm | GPR119 counter
CCN(CC)CCOc1ccc2c(c1)C(=O)c1cc(OCCN(CC)CC)ccc1-2 | 8.2 | 14.9* | 0.3 | 49.6* | -0.7 | -3.0
O=[N+]([O-])c1ccc(Cc2nnc(-c3ccccc3Cl)o2)cc1 | -0.4 | 0.7 | -0.3 | 27.0 | nt | nt
CCOC(=O)COc1ccc2c(C)c(-c3ccccc3)c(=O)oc2c1 | 2.2 | -1.8 | 0.3 | 0.4 | nt | nt
O=C(CCCc1ccccc1)Nc1cc([N+](=O)[O-])ccc1F | -3.8 | 0.9 | 0.1 | 13.5 | nt | nt
CCN(CC)C(=O)c1ccc2c(=O)n(-c3ccc(F)cc3)c(=S)[nH]c2c1 | -14.6 | 5.0* | -0.1 | 17.2 | -0.3 | -18.4
COc1ccc(-c2noc(CN3CCN(c4ccc(F)cc4)CC3)n2)c(OC)c1OC | 10.7 | 6.5* | -0.1 | -0.1 | -0.2 | -8.5
CSc1ccccc1NC(=O)N1CCCC(N(C)CCc2ccccn2)C1 (stereo unspecified) | -3.5 | 5.2* | -0.1 | -4.4 | -1.0 | -14.4
COc1ccc(C2C(=O)N(C3CCCCCC3)CC(=O)N2Cc2ccccc2OC)cc1 (stereo unspecified) | 2.8 | -1.0 | -0.3 | -16.4 | nt | nt
O=C1N[C@@H](Cc2ccc(O)cc2)C(=O)N2CCN(C(=O)c3cc(F)ccc3F)C[C@H]12 | -1.9 | 5.7* | 0.1 | -18.2 | 1.1 | 9.0
Cc1ccc(-c2nc(CSCC(=O)N3CCOCC3)c(C)o2)cc1 | -18.1 | 5.0* | -0.2 | -11.4 | 0.9 | -6.0
O=C1CC(c2cc3c(cc2[N+](=O)[O-])OCO3)c2ccc3ccccc3c2N1 (stereo unspecified) | 0.0 | 11.8* | -0.3 | -0.6 | 0.5 | -0.5
COc1ccc(C(=O)N2CCN(CC3CC=CCC3)CC2)cc1OC (stereo unspecified) | 32.2 | -1.3 | 0.0 | -8.2 | nt | nt
Cc1ccc(/C=C/C(=O)NCc2ccc(S(N)(=O)=O)cc2)o1 | 5.2 | 6.3* | -0.6 | -5.6 | -0.5 | -4.5
COc1ccc(C(=O)Oc2ccc(C#N)cc2)cc1 | 4.6 | 6.7* | 1.2 | 1.2 | -1.0 | -1.1
CNc1nc(Nc2cccc(Cl)c2)c2cnn(C)c2n1 | -16.1 | 1.2 | 0.5 | 6.3 | nt | nt
COc1cccc(N2CCN(C(=O)C3=C(C)C(=O)OC34CCCCC4)CC2)c1 | -5.5 | 5.6* | 0.1 | -1.8 | -0.2 | 1.2
Cc1csc(CN(C)C(=O)CC2C(=O)NCCN2CC2CCCCC2)n1 (stereo unspecified) | 8.8 | 5.3* | 0.3 | 7.6 | -0.6 | -2.3
O=C(CN1C(=O)c2ccccc2S1(=O)=O)NCc1ccco1 | -8.3 | 9.0* | -0.1 | -8.0 | -0.4 | 15.7
CCCC1(C2CCN(C(=O)CC)CC2)NC(=O)N(Cc2ccco2)C1=O (stereo unspecified) | 4.8 | -0.3 | 0.2 | -4.4 | nt | nt
c1ccc2c(N3CCCCCC3)nc(CN3CCCC3c3nccs3)nc2c1 (stereo unspecified) | -1.1 | 5.0* | -0.1 | -2.0 | 0.1 | -4.0
CCOC(=O)C1=C(C)NC2=C(C(=O)C(C(=O)OC)C(C)C2)C1c1ccccc1OC(C)C (stereo unspecified) | -4.2 | 5.2*! | 0.2 | -8.7 | 1.0 | 4.8
CC1=CC(C)(C)N(S(=O)(=O)c2ccc(C)cc2)c2ccc(Cl)cc21 | -5.7 | -0.1 | 0.0 | 27.3 | nt | nt
COc1ccccc1CNC(=O)c1sc2nc(C)nc(N3CCCCC3)c2c1C | 4.6 | 5.2* | -0.1 | -7.7 | 0.4 | 1.3
CN1CCN(c2ccc(-c3nc(NCCOc4ccccc4)c4ncn(-c5ccsc5)c4n3)cc2)CC1 | 6.2 | -0.4 | -0.1 | 11.4 | nt | nt
COC(=O)c1cc(S(=O)(=O)Nc2cc(C)ccc2C)cn1C | 10.8 | -0.2 | 0.6 | 7.1 | nt | nt

Screening results deposited in PubChem BioAssay by The Scripps Research Institute Molecular Screening Center.
